# ELG1 repair inh: inhibitors of ELG1-dependent DNA repair in HEK293T cells | 330,000 tested, 2.3% active | AID 504467 | HEK293T ELG1-luciferase reporter, luminescence, 16 h; DNA damage induced by 5-fluorouridine | Potency, µM (top dose mostly 46.1 µM), for inactives: at the top dose activity change, negative = inhibition, most hits filed as inhibitors; note: % is set by controls: 0 for no effect and ±100 for the full control effect; nearly all actives have a fitted effect of over 55% in size
#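 Reporter activity after DNA damage by 5-fluorouridine is monitored. Compound-treated cells incubate 16 hr at 37 °C, then ONE-Glo is added for 30 min before luminescence reading.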
# Rab9 promoter act: activates the Rab9 promoter | Huh7 Rab9 promoter-luciferase reporter, luminescence, 24 h | Potency, µM (highest dose often 9.22 µM), without a hit: at the top dose activation, negative = inhibition, usual class: activators | 320,000 tested, 2.8% active; note: % of control where 0% means no effect; nearly all actives have a fitted effect of over 60% in size
#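 Measured in stably transfected Huh7 cells bearing a Rab9 promoter–luciferase construct: 24 h compound treatment at 37 °C, followed by luminescence detection.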
# SMN2 splice up: enhancers of SMN2 splice variant expression; HEK293 SMN2-luciferase splicing reporter, luminescence, 30-36 h; Potency, µM (doses to about 46.1 µM), for the others: at the top dose activity change, positive = activation, most hits filed as activators; AID 1458; 210,000 tested, 2.8% active; note: % of control where 0% means no effect; nearly all actives have a fitted effect of over 55% in size
#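 HEK293 cells carry an SMN2 minigene-luciferase reporter in which exon 7 inclusion puts luciferase in frame. Cells were seeded at 2000 cells/well, attached for 10-12 hours, then exposed to compounds for 30-36 hours at 37C before ONE-Glo luminescence.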
# FLuc modulator: inhibits or activates purified firefly luciferase, miR-21 counter-screen | P08659 | purified FLuc, Km substrates, luminescence inhibition | Potency, µM (doses to about 57.5 µM), inactives show at the top dose activity change, negative = inhibition, usual class: inhibitors | 360,000 tested, 6.9% active | AID 588342;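 note: plate controls were vehicle for no effect and reference inhibitor for full effect; nearly all actives have a fitted effect of over 55% in size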
# Target sequence (P08659 whole entry, looked up): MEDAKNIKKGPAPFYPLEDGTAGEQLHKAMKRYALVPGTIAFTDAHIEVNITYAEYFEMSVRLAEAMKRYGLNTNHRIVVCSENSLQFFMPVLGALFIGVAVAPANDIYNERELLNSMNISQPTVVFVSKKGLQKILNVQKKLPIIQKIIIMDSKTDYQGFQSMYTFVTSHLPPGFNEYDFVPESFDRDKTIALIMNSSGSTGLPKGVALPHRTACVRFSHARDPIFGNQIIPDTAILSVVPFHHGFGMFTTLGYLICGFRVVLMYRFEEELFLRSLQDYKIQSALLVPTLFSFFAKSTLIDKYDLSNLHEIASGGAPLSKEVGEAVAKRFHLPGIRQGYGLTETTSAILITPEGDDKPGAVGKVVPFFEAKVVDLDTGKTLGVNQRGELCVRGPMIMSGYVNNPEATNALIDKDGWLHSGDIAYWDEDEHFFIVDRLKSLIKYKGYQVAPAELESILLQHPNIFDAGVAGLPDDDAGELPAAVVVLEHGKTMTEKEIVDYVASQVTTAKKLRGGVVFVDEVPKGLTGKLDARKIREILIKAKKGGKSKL
#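 Purified P. pyralis luciferase (10nM final) with 10uM D-luciferin and 10uM ATP (Km levels) in 50mM Tris acetate pH 7.5, 10mM Mg acetate, 0.01% Tween-20, 0.05% BSA; qHTS 6-point titration, ~60 µM downward; luminescence read.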
# NPC1 promoter act: activates the NPC1 promoter | Huh7 NPC1 promoter luciferase reporter, 24 h | Potency, µM (top dose mostly 9.22 µM), for inactives: top-dose activation, actives largely listed as activators | 320,000 tested, 2.4% active; note: % of control where 0% means no effect; nearly all actives have a fitted effect of over 60% in size
#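 Luciferase expression driven by the NPC1 promoter was measured in stably transfected Huh7 cells after a 24 h compound incubation, using a luciferase reagent and a luminescence read.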
# ELG1 genotox: inducers of genotoxicity in HEK293T ELG1-luciferase cells | HEK293T ELG1-luciferase reporter, luminescence, 16 h | Potency, µM (titrated, usually from 46 µM), for inactives: top-dose activity change, positive = activation, usual class: activators | 330,000 tested, 1.3% active | AID 504466; note: % of control where 0% means no effect; nearly all actives have a fitted effect of over 60% in size
#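 Luminescence read-out: rising ELG1-luciferase signal, reflecting elevated ELG1 protein under genetic stress, flags genotoxic compounds. Cells were treated for 16 hr at 37 °C before ONE-Glo detection.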
# * marks the source's active call; other numbers are inactive results; ? = inconclusive; nt = no result given; [ ] = dose if it differs, or a comment. This is a sample that favours compounds with a hit; in the whole collection about 9.2% have one here. Calls come from the whole dose curve; as a rule, active = well fitted curve in the direction sought with a large enough effect; inconclusive = small, poorly fitted or top-dose-only effect, or another doubt; inactive = no such curve, though single readings can be large; an effect the other way counts as inactive or inconclusive. Potency is the fitted concentration of half-maximal effect.
SMILES,ELG1 repair inh,Rab9 promoter act,SMN2 splice up,FLuc modulator,NPC1 promoter act,ELG1 genotox
O=C(NCc1cccs1)C1CCN(S(=O)(=O)c2cccc([N+](=O)[O-])c2)CC1,2.9%,4.1%,nt,-1.5%,1.7%,2.0%
COc1ccc(NC(=O)c2cc3ccccc3o2)cc1,?,0.562µM*,?,3.79µM*,1.58µM*,6.51µM*
O=C(/C=C/c1cn(-c2ccccc2)nc1-c1cccc(Cl)c1)N1CCN(c2ccccn2)CC1,20.6µM*,-5.7%,-49.8%,?,-10.7%,-19.5%
CCc1ccccc1N(CC)C(=O)c1cc2c(s1)-c1ccccc1OC2,nt,nt,-32.1%,-14.8%,nt,nt
CC(=O)N1c2ccc(S(=O)(=O)N3CCC(C(=O)Nc4cccc(C)c4)CC3)cc2CC1C (stereo unspecified),29.1µM*,0.4%,nt,2.0%,-5.6%,-1.6%[9.26 µM]
CC(=O)Nc1ccc(NC(=O)Nc2ccccc2C)cc1,?,4.2%,nt,?,11.1%,2.9%
O=C(/C=C/c1cccs1)Nc1cccnc1,?,2.82µM*,17.8µM*,5.36µM*,?,?
O=C(O)CCCc1nc(-c2ccc(Cl)cc2)no1,3.9%,21.2%,2.8%,?,0.0%,1.1%
O=C(NCc1ccccc1)c1csc(-c2cccnc2)n1,5.8µM*,1.1%,nt,-1.7%,12.4%,-15.8%
CCc1ccc(/C=C/C(=O)C2C(=O)c3ccccc3C2=O)cc1,?,?,?,0.426µM*,?,0.8%
Cc1cc(NC(=O)COC(=O)CNC(=O)c2cccs2)c([N+](=O)[O-])cc1C,3.6%,-2.6%,nt,-1.0%,-0.9%,1.0%
CC(C)c1ccc(C(=O)Nc2cccc3cccnc23)cc1,nt,nt,8.1%,9.53µM*,nt,nt
Cc1c(C(=O)Nc2ccccc2[N+](=O)[O-])csc1-c1ccccc1,?,2.82µM*,nt,1.2µM*,3.16µM*,4.61µM*
COc1cc(NC(=O)c2cccc(Cl)c2)ccc1NC(=O)c1cccs1,?,-1.6%,nt,-18.2%,-4.0%,0.3%
COC(=O)C(=Cc1ccc(-c2ccsc2C(=O)OC)o1)C(=O)OC,29.4%,20.9%,nt,10.7µM*,6.8%,-2.5%
COc1cc(NC(=O)c2ccc(-c3nc(COc4ccccc4)c(C)o3)cc2)cc(OC)c1,nt,nt,nt,3.7%,nt,nt
CNc1ccc(-c2nc(-c3ccncc3)no2)cc1[N+](=O)[O-],nt,nt,nt,-2.8%,nt,nt
CC(OC(=O)Cn1[nH]c(=O)c2ccccc2c1=O)C(=O)Nc1ccc(Cl)cn1 (stereo unspecified),10.0%,0.4%,nt,6.7%,-3.2%,-0.1%
COc1cc(CC(=O)NNC(=O)c2cccs2)cc(OC)c1OC,-1.2%,nt,nt,nt,nt,0.3%
O=C1/C(=C/c2cccnc2)Oc2cc(OS(=O)(=O)c3ccccc3)ccc21,0.2%,10.3%,0.2%,?,8.4%,?
CCn1c(NCc2cccc(Cl)c2)nc2ccccc21,nt,nt,-3.3%,-1.7%,nt,nt
CC(C)NC(=O)NC(=O)COC(=O)c1c2c(nc3ccccc13)CCC2,23.1µM*,-2.3%,nt,-0.3%,-5.5%,-45.8%
CC(OC(=O)[C@H](C)NC(=O)c1ccccc1Cl)C(=O)NCc1ccc2c(c1)OCO2 (stereo partly specified),-1.5%,-6.4%,nt,0.4%,-1.4%,0.8%
COc1ccc2occ(C(=O)c3ccccc3)c2c1,?,?,?,13.5µM*,29.5%,?
CC1CCc2c(cc(-c3ccccc3)n2-c2ccc(C(=O)NC(C)C)cc2)C1 (stereo unspecified),nt,nt,nt,-3.0%,nt,nt
SMILES,ELG1 repair inh,Rab9 promoter act,SMN2 splice up,FLuc modulator,NPC1 promoter act,ELG1 genotox
COc1cccc(-c2cc(C(F)(F)F)n3ncc(C(=O)O)c3n2)c1,-2.8%,-6.3%,-8.2%,1.9%,-4.0%,-4.0%
Cc1onc(-c2c(Cl)cccc2Cl)c1C(=O)Nc1nccs1,23.1µM*,-2.5%,nt,2.7%,-0.1%,-22.0%
N/C(=N\OC(=O)c1cccc(Cl)c1)c1cccnc1,?,10.5%,11.3%,6.75µM*,17.0%,10µM*
O=C(CSc1nnc(CNC(=O)c2c(F)cccc2F)o1)NCc1ccccc1Cl,-26.4%,3.4%,nt,0.0%,0.3%,1.0%
O=C(COC(=O)c1ccccc1[N+](=O)[O-])c1ccc(C2CCCCC2)cc1,?,9.0%,-55.7%,0.135µM*,-2.1%,2.2%
Cc1cccc(C(=O)Nc2cccc(Br)c2)c1[N+](=O)[O-],-7.2%,7.7%,nt,?,-1.8%,-0.4%
CC(C)N1CC(O)=C(c2nc3ccccc3[nH]2)C1=N,?,?,8.8%,19µM*,16.4%,?
Cc1ccc(S(=O)(=O)CC(=O)Nc2cc(C)on2)cc1,-1.7%,-2.2%,nt,0.4%,-1.4%,-0.2%
O=c1c2c([N+](=O)[O-])cc([N+](=O)[O-])cc2sn1-c1ccc(Br)cc1,9.9%,-1.1%,-4.1%,21.3µM*,-4.8%,-0.5%
O=C1C(=C2SCCCS2)CC/C1=C\c1ccc(F)cc1,?,?,-78.5%,0.0675µM*,?,?
CN(Cc1cccs1)C(=O)C1CC(=O)N(Cc2ccccc2)C1 (stereo unspecified),1.5%,9.7%,nt,-1.5%,-2.4%,-0.6%
COc1ccc(-c2cc(C(F)(F)F)n3ncc(C(=O)N(C)Cc4ccccc4)c3n2)cc1,14.6µM*,-9.5%,-11.9%,4.0%,-8.7%,2.3%
CCC1Oc2ccccc2C(=O)N(CC(=O)c2ccc3c(c2)OCCO3)C1=O (stereo unspecified),?,?,nt,4.78µM*,?,?
CC(=O)c1cccc(NC(=O)C(=O)Nc2cccc3ccccc23)c1,?,2.51µM*,nt,?,?,15.7%
COc1ccc(-c2nc(CCl)cs2)cc1OC,16.3%,11.6%,-4.9%,?,-1.6%,21.9%
CCc1ccc(-n2cccc2/C=C2/C(=N)N3C(=NC2=O)SN=C3S(C)(=O)=O)cc1,-10.7%,2.5%,-10.5%,16.9µM*,-2.6%,0.0%
Cc1ccccc1Cn1ccc(NC(=O)c2cc3nc(-c4ccco4)cc(C(F)(F)F)n3n2)n1,9.3%,3.8%,-16.1%,1.5%,-2.1%,2.3%
COc1ccc(OC)c(S(=O)(=O)Nc2cccc(-c3ccc(N4CCCCCC4)nn3)c2)c1,-1.0%,7.8%,nt,16.9µM*,-4.1%,-4.3%
NS(=O)(=O)c1ccc(N/C=C/C(=O)c2ccc(Br)cc2)cc1,?,2.82µM*,?,-13.5%,?,?
Cc1ccc(NC(=O)CSc2ncnc3ccccc23)cc1S(=O)(=O)N1CCCCC1,?,-6.7%,-28.7%,-19.9%,-1.9%,1.6%
N#Cc1c(-n2ncnc2-c2ccc(F)cc2)sc2c1CCCCC2,nt,nt,-11.1%,0.426µM*,nt,nt
Cc1ccc(C(=O)Nc2ccccc2[N+](=O)[O-])cc1S(=O)(=O)N1CCOCC1,-2.4%,17.0%,nt,-14.8%,-2.3%,-9.9%
O=C(NC1CCCCC1)c1ccc(-n2cncn2)c([N+](=O)[O-])c1,-6.3%,nt,nt,nt,nt,2.1%
CCOc1ccc(-c2nc(CSc3nnc(N)s3)cs2)cc1,?,?,?,1.9µM*,?,5.01µM*
